These results are taken from PubChem BioAssay (EPA / NIEHS).

The structures appear in SMILES notation. Inconclusive results are not listed. Calls of active or inactive are those of the source. How the source made its calls, unless noted: active means hit-call score of the fitted dose curve at least 0.9, where 1 is the maximum; inconclusive means response in the unintended direction; inactive means score below 0.9.

Assay [1] in a line: ATG_TAL_CIS: Attagene CIS-FACTORIAL HepG2 Assay for human TAL Basal Promoter (AID 2282966; active means hit-call score of the fitted dose curve at least 0.9, where 1 is the maximum; inactive means score below 0.9;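 further: background control endpoint measuring basal TAL promoter reporter mRNA not a specific factor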). The conditions noted are these: HepG2 Attagene cis-factorial TAL promoter reporter; actives raise or lower the signal. Put shortly: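 Endogenous transcription-factor activity is sensed in HepG2 cells through transfected cis-promoter reporter constructs. After 24 h dosing, reporter transcripts are quantified by RT-PCR and capillary electrophoresis. Gain or loss of signal is fitted relative to DMSO.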

Assay [2] can be described thus: ATG_VDRE_CIS: Attagene CIS-FACTORIAL HepG2 Assay for human Vitamin D Receptor Element (VDRE) (AID 2282968; active means hit-call score of the fitted dose curve at least 0.9, where 1 is the maximum; inactive means score below 0.9). The following applies: HepG2 VDRE cis-reporter transcription, actives raise or lower the signal. The procedure, abridged:
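Compounds were applied for 24 h to HepG2 cells transfected with promoter-regulated reporter units. Total RNA was reverse-transcribed, and reporter amplicons were fluorescently labelled and sized by capillary electrophoresis.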

Assay [3] concerns the target Nuclear receptor subfamily 1 group I member 3 (Homo sapiens) (UniProt Q14994). The assay can be described thus: ATG_CAR_TRANS: Attagene TRANS-FACTORIAL HepG2 Assay for human Constitutive Androstane Receptor (CAR) (AID 2282969).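 Further: activators raise reporter mRNA above DMSO so AC50 marks induction.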 The following applies: HepG2 Attagene TRANS-FACTORIAL CAR reporter. Put shortly: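 Transiently transfected HepG2, multiplex TRANS reporters (CAR-Gal4 chimera driving GAL4-UAS reporter). 24 h dosing. Readout: reporter transcript by RT-PCR + capillary electrophoresis, fluorescence intensity; positive direction vs DMSO.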

The target in assay [4] is Steroid hormone receptor ERR1 (Homo sapiens) (UniProt P11474). As to the kind of experiment: ATG_ERRa_TRANS: Attagene TRANS-FACTORIAL HepG2 Assay for human Estrogen-Related Receptor alpha (ERRa) (AID 2282971). The following applies: HepG2 Attagene TRANS reporter, ERRa transactivation. The procedure, abridged:
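HepG2 cells were transiently transfected with multiple GAL4-UAS reporter units, then dosed with compound for 24 h. Total RNA was reverse-transcribed, reporter cDNA PCR-amplified and fluorescently labelled, and fragments resolved by capillary electrophoresis; induction was compared with DMSO.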

The target in assay [5] is X-box-binding protein 1 (Homo sapiens) (UniProt P17861). The assay can be described thus: ATG_Xbp1_CIS: Attagene CIS-FACTORIAL HepG2 Assay for human X-box Binding Protein 1 (XBP1) (AID 2282972; active means hit-call score of the fitted dose curve at least 0.9, where 1 is the maximum; inactive means score below 0.9). The following applies: HepG2 XBP1 cis-element reporter, Attagene multiplex; actives raise or lower the signal. Put shortly:
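Multiplexed cis-reporter readout in transfected HepG2 liver cells. Exposure lasted 24 hours. Activity in either direction was fitted against DMSO as negative control and baseline.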

In assay [6] the target is Estrogen-related receptor gamma (Homo sapiens) (UniProt P62508). As to the kind of experiment: ATG_ERRg_TRANS: Attagene TRANS-FACTORIAL HepG2 Assay for human Estrogen-Related Receptor gamma (ERRg) (AID 2282977).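 Further: hits increase reporter signal over DMSO so potencies reflect activators.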 The following applies: HepG2 Attagene TRANS reporter, ERRg transactivation. Put shortly:
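Induction of reporter transcripts through a chimeric NR-Gal4 protein is quantified in transfected human HepG2 liver cells after 24 h chemical exposure, using RT-PCR with capillary electrophoresis detection and DMSO as baseline.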

Assay [7] has as its target Glucocorticoid receptor (Homo sapiens) (UniProt P04150). The assay can be described thus: ATG_GR_TRANS: Attagene TRANS-FACTORIAL HepG2 Assay for human Glucocorticoid Receptor (GR) (AID 2282978).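 Further: activators score as hits since higher reporter transcript over DMSO is fitted.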 The conditions noted are these: HepG2 Attagene TRANS GR reporter, mRNA transcription. Put shortly:
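HepG2 cells transiently transfected with GAL4-UAS reporter units and exogenous GR-Gal4 chimera, dosed 24 h. Reporter mRNA by RT-PCR, FAM labeling, HpaI digest and capillary electrophoresis; gain-of-signal fit versus DMSO.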

Assay [8] deals with Oxysterols receptor LXR-alpha (Homo sapiens) (UniProt Q13133). As to the kind of experiment: ATG_LXRa_TRANS: Attagene TRANS-FACTORIAL HepG2 Assay for human Liver X Receptor alpha (LXRa) (AID 2282980). The following applies: HepG2 Attagene TRANS reporter, LXRa transactivation. Put shortly:
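Transient HepG2 transfectants, 24 h dosing, RT-PCR/CE mRNA reporter quantitation; gain-of-signal vs DMSO.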

Assay [9] has as its target Oxysterols receptor LXR-beta (Homo sapiens) (UniProt P55055). As to the kind of experiment: ATG_LXRb_TRANS: Attagene TRANS-FACTORIAL HepG2 Assay for human Liver X Receptor beta (LXRb) (AID 2282981). The conditions noted are these: HepG2 Attagene TRANS GAL4-LXRb reporter, mRNA. Put shortly:
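Multiplexed reporter assay, HepG2, 24 h dosing. Fluorescence of labelled RT-PCR products after capillary electrophoresis gives transcript level; positive fitting direction relative to DMSO.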

Assay [10] addresses Hepatocyte nuclear factor 4-alpha (Homo sapiens) (UniProt P41235). As to the kind of experiment: ATG_HNF4a_TRANS: Attagene TRANS-FACTORIAL HepG2 Assay for human Hepatocyte Nuclear Factor 4 alpha (HNF4a) (AID 2282982). The following applies: HepG2 HNF4a transactivation reporter, mRNA readout. Put shortly:
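Endpoint reflects transcriptional activation of a GAL4-UAS reporter by an HNF4a-GAL4 chimera in transfected HepG2 cells, 24 h post-dosing. Fluorescence from RT-PCR products separated by capillary electrophoresis; DMSO baseline.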

A short description of assay [11]: ATG_M_06_TRANS: Attagene TRANS-FACTORIAL HepG2 Assay for M06 Transcription Factor (Internal Marker) (AID 2282983). The conditions noted are these: HepG2 Attagene TRANS M06 internal marker reporter. Put shortly:
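Human liver HepG2 cells bearing transiently transfected chimeric NR-GAL4 reporter units were treated with chemicals for 24 h. Total RNA was reverse-transcribed, reporter sequences amplified and labelled, then quantified by capillary electrophoresis. Activity was fitted upward relative to DMSO.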

Assay [12] is described as follows: ATG_M_32_TRANS: Attagene TRANS-FACTORIAL HepG2 Assay for M32 Transcription Factor (Internal Marker) (AID 2282984).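 Further: transcript level of a background control reporter unit measured by RT-PCR and capillary electrophoresis.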 The conditions noted are these: HepG2 Attagene TRANS M32 internal marker reporter. The procedure, abridged:
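Internal-marker readout from a multiplexed transcription reporter panel. HepG2 cells were transfected with GAL4-UAS reporter units, treated 24 hours, and reporter transcript levels determined by fluorescence after RT-PCR and capillary separation.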

The target of assay [13] is Nuclear receptor subfamily 4 group A member 2 (Homo sapiens) (UniProt P43354). As to the kind of experiment: ATG_NURR1_TRANS: Attagene TRANS-FACTORIAL HepG2 Assay for human Nuclear Receptor Related Protein 1 (NURR1) (AID 2282985). The conditions noted are these: HepG2 Attagene TRANS reporter, mRNA readout. The procedure, abridged: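 Endpoint: reporter mRNA increase relative to DMSO. HepG2 cells transfected with reporter units, treated 24 h; RNA processed by RT-PCR, labelling, HpaI digestion and capillary electrophoresis.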
Sequence of Nuclear receptor subfamily 4 group A member 2 (Homo sapiens) (P43354 whole entry, looked up): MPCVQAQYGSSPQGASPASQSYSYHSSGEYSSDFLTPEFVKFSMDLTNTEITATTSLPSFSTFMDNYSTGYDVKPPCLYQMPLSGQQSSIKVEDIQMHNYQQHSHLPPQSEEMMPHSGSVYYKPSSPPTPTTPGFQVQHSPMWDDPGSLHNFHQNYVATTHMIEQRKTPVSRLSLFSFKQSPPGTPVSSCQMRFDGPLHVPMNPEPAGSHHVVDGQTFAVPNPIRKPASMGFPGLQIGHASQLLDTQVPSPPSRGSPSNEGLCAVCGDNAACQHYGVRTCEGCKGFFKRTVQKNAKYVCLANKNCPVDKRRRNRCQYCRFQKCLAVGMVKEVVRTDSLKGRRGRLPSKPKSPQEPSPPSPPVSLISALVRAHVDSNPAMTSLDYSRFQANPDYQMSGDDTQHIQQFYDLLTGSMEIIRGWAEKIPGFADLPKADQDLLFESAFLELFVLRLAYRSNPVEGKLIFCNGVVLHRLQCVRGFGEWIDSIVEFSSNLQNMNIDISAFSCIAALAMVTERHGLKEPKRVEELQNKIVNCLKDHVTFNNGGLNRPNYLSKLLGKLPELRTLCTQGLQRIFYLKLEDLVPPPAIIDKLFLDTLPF

The target of assay [14] is Transcriptional activator Myb (Homo sapiens) (UniProt P10242). As to the kind of experiment: ATG_Myb_CIS: Attagene CIS-FACTORIAL HepG2 Assay for human Myeloblastosis (Myb) Proto-Oncogene Transcription Factor (AID 2282986; active means hit-call score of the fitted dose curve at least 0.9, where 1 is the maximum; inactive means score below 0.9). The following applies: HepG2 Attagene CIS-FACTORIAL Myb reporter transcription; actives raise or lower the signal. The procedure, abridged:
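Transiently transfected HepG2 cells carrying a multiplexed cis-promoter reporter set report endogenous Myb activity after 24 h compound exposure. Reporter mRNA is read by RT-PCR with capillary electrophoresis of fluorescent products, fitted bidirectionally against DMSO.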

Assay [15] concerns the target Nuclear respiratory factor 1 (Homo sapiens) (UniProt Q16656). The assay can be described thus: ATG_NRF1_CIS: Attagene CIS-FACTORIAL HepG2 Assay for human Nuclear Respiratory Factor 1 (NRF1) Orphan Gene (AID 2282987; active means hit-call score of the fitted dose curve at least 0.9, where 1 is the maximum; inactive means score below 0.9). The following applies: HepG2 NRF1 cis-element reporter, Attagene multiplex; actives raise or lower the signal. Put shortly:
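HepG2 cells transiently transfected with multiple cis-regulated reporter units, exposed 24 h. Reporter mRNAs measured by RT-PCR, fluorescent labelling, HpaI digestion and capillary electrophoresis; bidirectional fitting against DMSO.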

The target in assay [16] is Estrogen receptor (Homo sapiens) (UniProt P03372). As to the kind of experiment: ATG_ERa_TRANS: Attagene TRANS-FACTORIAL HepG2 Assay for human Estrogen Receptor alpha (ERa) (AID 2282970). The conditions noted are these: HepG2 Attagene TRANS ERa GAL4 reporter, mRNA. The procedure, abridged:
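Transfected HepG2 cells carrying GAL4-UAS-driven reporter units were dosed for 24 hours. Total RNA was reverse-transcribed, reporter sequences PCR-amplified, FAM-labelled, HpaI-digested and resolved by capillary electrophoresis. Increases over DMSO control defined activity.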

A short description of assay [17]: ATG_GAL4_TRANS: Attagene TRANS-FACTORIAL HepG2 Assay for GAL4 (Internal Marker) (AID 2282976). The following applies: HepG2 Attagene TRANS GAL4 internal marker reporter. The procedure, abridged:
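Fluorescence from capillary electrophoresis of labelled RT-PCR products quantifies reporter mRNA induction after 24 h dosing of HepG2 cells carrying transfected GAL4-UAS reporter transcription units. Vehicle DMSO serves as baseline.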

Assay [18] in a line: ATG_M_19_TRANS: Attagene TRANS-FACTORIAL HepG2 Assay for M19 Transcription Factor (Internal Marker) (AID 2282974). The conditions noted are these: HepG2 Attagene TRANS-FACTORIAL M19 internal marker reporter. The procedure, abridged: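 HepG2 transiently transfected with GAL4-UAS multiplex reporter constructs, exposed 24 h; reporter RNA quantified by RT-PCR, 6-FAM labeling, HpaI digestion and capillary electrophoresis; internal background marker fitted upward versus DMSO.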

Sequence of Estrogen receptor (Homo sapiens) (P03372 whole entry, looked up, the tested form may be a part): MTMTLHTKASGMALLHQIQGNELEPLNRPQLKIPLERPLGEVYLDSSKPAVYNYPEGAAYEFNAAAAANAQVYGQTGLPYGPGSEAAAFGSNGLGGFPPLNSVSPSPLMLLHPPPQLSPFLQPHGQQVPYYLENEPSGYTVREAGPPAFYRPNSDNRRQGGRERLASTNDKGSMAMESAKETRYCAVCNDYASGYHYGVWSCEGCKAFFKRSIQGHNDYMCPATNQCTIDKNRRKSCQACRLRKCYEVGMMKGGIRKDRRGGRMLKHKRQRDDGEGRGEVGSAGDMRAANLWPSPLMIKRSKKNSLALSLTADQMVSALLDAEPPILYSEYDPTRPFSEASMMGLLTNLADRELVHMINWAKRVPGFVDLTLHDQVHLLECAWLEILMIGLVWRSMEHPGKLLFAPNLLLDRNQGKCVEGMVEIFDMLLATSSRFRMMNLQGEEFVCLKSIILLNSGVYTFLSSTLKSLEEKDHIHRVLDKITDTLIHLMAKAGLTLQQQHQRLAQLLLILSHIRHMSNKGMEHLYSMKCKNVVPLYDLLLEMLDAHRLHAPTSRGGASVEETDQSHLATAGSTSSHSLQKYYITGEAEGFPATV
Sequence of Oxysterols receptor LXR-alpha (Homo sapiens) (Q13133 whole entry, looked up): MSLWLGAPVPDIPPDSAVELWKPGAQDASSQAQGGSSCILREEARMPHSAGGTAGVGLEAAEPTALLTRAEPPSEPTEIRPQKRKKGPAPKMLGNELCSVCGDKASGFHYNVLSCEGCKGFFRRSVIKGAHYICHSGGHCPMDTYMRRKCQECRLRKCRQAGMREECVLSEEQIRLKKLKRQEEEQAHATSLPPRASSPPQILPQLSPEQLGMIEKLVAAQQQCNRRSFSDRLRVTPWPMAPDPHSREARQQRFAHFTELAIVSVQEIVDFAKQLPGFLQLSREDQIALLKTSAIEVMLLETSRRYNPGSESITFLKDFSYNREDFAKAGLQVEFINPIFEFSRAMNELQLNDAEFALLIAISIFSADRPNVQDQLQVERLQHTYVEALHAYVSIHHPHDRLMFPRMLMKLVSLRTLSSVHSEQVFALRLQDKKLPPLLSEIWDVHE
Sequence of Glucocorticoid receptor (Homo sapiens) (P04150 whole entry, looked up, the tested form may be a part): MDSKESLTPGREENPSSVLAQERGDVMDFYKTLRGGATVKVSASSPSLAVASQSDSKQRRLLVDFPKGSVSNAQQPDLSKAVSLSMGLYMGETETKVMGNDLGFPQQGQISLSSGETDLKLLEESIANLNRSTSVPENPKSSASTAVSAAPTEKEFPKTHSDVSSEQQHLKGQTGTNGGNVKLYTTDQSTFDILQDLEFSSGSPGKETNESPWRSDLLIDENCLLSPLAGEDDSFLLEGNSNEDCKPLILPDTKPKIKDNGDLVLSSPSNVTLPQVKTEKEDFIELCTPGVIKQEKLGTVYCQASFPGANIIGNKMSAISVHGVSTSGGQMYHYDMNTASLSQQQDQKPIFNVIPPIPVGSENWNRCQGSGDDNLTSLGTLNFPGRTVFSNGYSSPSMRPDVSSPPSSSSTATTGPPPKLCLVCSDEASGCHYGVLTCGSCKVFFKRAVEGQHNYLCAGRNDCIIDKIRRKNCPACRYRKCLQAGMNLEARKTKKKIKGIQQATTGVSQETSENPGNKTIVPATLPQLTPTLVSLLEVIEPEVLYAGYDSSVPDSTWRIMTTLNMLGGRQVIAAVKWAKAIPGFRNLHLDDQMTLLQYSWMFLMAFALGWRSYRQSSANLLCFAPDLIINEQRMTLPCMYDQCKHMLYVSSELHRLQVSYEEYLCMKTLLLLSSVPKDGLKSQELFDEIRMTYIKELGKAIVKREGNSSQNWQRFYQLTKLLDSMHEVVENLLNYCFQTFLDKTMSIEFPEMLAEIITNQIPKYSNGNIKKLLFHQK
Sequence of Nuclear receptor subfamily 1 group I member 3 (Homo sapiens) (Q14994 whole entry, looked up, the tested form may be a part): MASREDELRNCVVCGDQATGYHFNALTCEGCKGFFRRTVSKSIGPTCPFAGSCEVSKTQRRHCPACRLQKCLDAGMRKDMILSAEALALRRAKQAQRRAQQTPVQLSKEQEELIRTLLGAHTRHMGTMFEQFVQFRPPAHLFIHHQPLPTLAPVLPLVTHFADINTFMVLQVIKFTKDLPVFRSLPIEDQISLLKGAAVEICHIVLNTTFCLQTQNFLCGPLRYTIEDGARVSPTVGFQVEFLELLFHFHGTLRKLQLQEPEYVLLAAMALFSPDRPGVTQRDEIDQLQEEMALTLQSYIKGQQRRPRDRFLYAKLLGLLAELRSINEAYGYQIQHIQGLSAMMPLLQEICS
Sequence of Oxysterols receptor LXR-beta (Homo sapiens) (P55055 whole entry, looked up, the tested form may be a part): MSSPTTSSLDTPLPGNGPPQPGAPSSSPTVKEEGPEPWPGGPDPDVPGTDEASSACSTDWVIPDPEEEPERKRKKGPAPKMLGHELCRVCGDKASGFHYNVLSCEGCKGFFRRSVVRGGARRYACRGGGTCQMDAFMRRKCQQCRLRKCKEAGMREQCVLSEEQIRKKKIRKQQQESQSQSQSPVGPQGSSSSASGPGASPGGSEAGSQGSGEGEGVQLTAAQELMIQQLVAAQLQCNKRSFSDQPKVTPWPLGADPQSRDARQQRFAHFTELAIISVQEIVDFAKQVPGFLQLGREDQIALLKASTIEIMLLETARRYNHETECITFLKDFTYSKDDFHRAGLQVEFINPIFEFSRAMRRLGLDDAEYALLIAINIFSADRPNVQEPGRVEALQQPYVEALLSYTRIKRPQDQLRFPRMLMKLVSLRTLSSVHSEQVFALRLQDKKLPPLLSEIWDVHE
Sequence of Hepatocyte nuclear factor 4-alpha (Homo sapiens) (P41235 whole entry, looked up, the tested form may be a part): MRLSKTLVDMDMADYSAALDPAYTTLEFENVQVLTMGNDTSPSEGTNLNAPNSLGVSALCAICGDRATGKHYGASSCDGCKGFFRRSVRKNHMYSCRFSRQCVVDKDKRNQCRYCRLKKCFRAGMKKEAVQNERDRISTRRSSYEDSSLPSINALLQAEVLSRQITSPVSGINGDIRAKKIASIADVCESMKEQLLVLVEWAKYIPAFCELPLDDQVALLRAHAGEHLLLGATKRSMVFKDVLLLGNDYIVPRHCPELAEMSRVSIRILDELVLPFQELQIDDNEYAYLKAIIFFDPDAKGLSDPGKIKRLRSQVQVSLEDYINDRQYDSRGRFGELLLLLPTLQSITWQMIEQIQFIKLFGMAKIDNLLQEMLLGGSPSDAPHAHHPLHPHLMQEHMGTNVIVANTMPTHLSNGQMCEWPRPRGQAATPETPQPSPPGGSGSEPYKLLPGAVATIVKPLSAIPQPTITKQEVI
Sequence of X-box-binding protein 1 (Homo sapiens) (P17861 whole entry, looked up): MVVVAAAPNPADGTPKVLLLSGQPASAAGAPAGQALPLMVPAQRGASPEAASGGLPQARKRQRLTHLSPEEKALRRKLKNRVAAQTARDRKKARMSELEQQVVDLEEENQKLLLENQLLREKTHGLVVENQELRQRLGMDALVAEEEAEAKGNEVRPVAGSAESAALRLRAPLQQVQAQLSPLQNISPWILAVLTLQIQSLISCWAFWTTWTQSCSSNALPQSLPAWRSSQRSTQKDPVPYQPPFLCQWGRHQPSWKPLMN
Sequence of Nuclear respiratory factor 1 (Homo sapiens) (Q16656 whole entry, looked up): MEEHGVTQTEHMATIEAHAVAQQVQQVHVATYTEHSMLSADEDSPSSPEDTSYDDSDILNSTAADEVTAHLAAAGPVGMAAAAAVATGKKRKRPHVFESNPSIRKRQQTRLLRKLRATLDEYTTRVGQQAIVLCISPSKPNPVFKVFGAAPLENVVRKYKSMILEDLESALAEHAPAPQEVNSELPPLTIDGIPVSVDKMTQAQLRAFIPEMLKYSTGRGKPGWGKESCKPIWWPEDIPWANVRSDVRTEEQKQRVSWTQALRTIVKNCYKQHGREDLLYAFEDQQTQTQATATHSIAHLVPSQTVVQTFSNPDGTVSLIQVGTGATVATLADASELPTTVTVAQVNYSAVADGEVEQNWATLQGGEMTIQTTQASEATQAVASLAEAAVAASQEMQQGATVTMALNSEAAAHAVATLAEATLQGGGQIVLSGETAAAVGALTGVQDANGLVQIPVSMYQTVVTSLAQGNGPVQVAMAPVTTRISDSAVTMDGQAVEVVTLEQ
Sequence of Steroid hormone receptor ERR1 (Homo sapiens) (P11474 whole entry, looked up, the tested form may be a part): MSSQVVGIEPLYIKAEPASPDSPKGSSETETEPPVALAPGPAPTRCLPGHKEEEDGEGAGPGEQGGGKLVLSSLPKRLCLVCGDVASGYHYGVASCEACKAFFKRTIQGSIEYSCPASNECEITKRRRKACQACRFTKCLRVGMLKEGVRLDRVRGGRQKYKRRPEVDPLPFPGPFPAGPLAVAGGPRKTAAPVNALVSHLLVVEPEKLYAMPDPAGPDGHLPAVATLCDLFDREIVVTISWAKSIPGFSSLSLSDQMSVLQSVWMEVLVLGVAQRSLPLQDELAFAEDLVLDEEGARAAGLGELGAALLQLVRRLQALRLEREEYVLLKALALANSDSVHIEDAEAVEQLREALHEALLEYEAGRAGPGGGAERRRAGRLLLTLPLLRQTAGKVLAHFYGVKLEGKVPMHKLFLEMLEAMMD

In the case of `CCC(C)OC(=O)c1ccc(O)cc1` (configuration not stated), the compound was classed as inactive in [1], in [3], in assay [4], in assay [5], in assay [6] and in assay [7]. Also, the call in assay [8], in assay [9], in assay [10], in assay [11], in assay [12] and in assay [13] was inactive. Also, the compound was classed as inactive in assay [14] and in assay [15]. Moreover, the AC50 in assay [2] is 62.7 µM (active).

Take `C=C(C)C(=O)OCCOc1ccccc1`: the compound was classed as inactive in assay [1], in [2], in [16], in assay [5], in assay [17] and in assay [6]. Besides, the compound was called inactive in [10], in [11], in [13], in [14] and in assay [15].

On to `CCOCC(=O)O`, for which the outcome in [1], in assay [2], in assay [4], in assay [5], in assay [18] and in [8] was inactive. In addition, the compound was classed as inactive in assay [14] and in assay [15].

With `CC(C)c1ccc(C=O)cc1`, the result in assay [1], in assay [2], in assay [3], in assay [16], in [5] and in [7] was inactive. Moreover, the compound was called inactive in assay [9], in [10], in assay [11], in assay [12], in assay [14] and in assay [15].

As for `C=C[Si](C)(C)O[Si](C)(C)C=C`, the outcome in assay [1], in assay [2], in assay [5], in [18], in assay [7] and in assay [8] was inactive. Also, the outcome in [9], in assay [10], in assay [11], in assay [12] and in assay [15] was inactive.

Regarding `CC(=O)c1ccc2c(c1)CCCC2`, the compound was called inactive in assay [1], in assay [2], in assay [16], in [5], in assay [18] and in [7]. The compound was called inactive in assay [9], in assay [12], in [14] and in assay [15].

In the case of `CCC(CC)C(=O)O`, the compound was called inactive in [1], in [2], in assay [5], in [18], in assay [17] and in assay [7]. In addition, the compound was called inactive in [10], in [14] and in assay [15].

With `CNC(=S)N(C)C`, the result in assay [1], in [2], in assay [3], in assay [16], in [5] and in [17] was inactive. Also, the compound was called inactive in assay [7], in assay [9], in assay [10] and in assay [15].

Regarding `CC1=CC[C@H]2C[C@@H]1C2(C)C`, the compound was classed as inactive in assay [1], in assay [2], in assay [16], in [5], in assay [18] and in assay [8]. Moreover, the result in assay [9], in assay [12], in [13], in assay [14] and in [15] was inactive.

In general, AC50 refers to the concentration giving half of the maximal activity seen.
